Assay outcomes: PubChem BioAssay, several laboratories
Shown are actives, neighbours in structure and some others; about 1.7% of the full set was active somewhere.
Mtb hypoxia inh: PubChem AID 1159583. fluorescence inhibition, % (test concentration not listed). M. tuberculosis hypoxia-regulated fluorescent reporter, fluorescence. 300,000 tested, 0.1% active; in the data active = fluorescence inhibition mostly above about 23%, no sharp cut-off; inactive = mostly below about 17%
CCHF vOTU inh-1: CCHFV vOTU protease inhibitors, primary screen, biochemical, Pep-AMC substrate, fluorescence | Crimean-Congo hemorrhagic fever virus L polyprotein viral ovarian tumor (vOTU) protease … | inhibition, % at 11.5 µM | 370,000 tested, 0.55% active; in the data active = inhibition above about 30%; also: 0% = vehicle wells with enzyme and 100% = no enzyme wells
RecA splice inh: Mtb RecA intein splicing inhibitors, primary screen, biochemical, fluorescence, HTS | AID 2221, 2009 | inhibition, % (concentration not given with the values) | cell-free RecA intein splicing | 290,000 tested, 0.75% active | Protein RecA (Mycobacterium tuberculosis (strain ATCC 25618 / H37Rv)), P9WHJ3; in the data active = inhibition above about 30%; inconclusive = no clear call, values can overlap the other calls;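 also: 0% = vehicle wells and 100% = reference inhibitor control wells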
Target sequence (P9WHJ3 whole entry, looked up, canonical isoform): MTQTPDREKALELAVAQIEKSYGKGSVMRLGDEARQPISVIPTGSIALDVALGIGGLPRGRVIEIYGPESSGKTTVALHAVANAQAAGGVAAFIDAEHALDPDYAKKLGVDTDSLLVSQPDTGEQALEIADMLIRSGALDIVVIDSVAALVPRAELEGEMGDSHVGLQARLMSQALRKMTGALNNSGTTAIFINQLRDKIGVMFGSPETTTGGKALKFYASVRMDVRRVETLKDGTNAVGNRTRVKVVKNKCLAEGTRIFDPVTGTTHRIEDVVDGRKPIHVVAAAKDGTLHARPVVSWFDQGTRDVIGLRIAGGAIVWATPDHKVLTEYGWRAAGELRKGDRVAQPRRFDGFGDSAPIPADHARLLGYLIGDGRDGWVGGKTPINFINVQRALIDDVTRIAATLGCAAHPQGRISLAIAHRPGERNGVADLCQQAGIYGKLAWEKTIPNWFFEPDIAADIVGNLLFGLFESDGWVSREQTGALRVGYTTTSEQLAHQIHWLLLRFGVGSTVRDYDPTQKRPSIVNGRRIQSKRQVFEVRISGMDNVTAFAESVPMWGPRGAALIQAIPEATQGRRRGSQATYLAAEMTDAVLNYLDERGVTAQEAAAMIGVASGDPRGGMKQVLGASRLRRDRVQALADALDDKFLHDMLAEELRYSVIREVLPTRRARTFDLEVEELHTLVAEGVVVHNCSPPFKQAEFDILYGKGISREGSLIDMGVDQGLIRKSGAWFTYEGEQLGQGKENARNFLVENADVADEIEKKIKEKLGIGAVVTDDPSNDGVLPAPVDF
PfHsp40 rescue: rescue of yeast from PfHsp40 toxicity, primary screen, S. cerevisiae, ATP luminescence | S. cerevisiae expressing PfHsp40, growth rescue | AID 504582, 2011 | growth rescue, % at 12.5 µM | 340,000 tested, 0.68% active; in the data active = growth rescue above about 28%, passing the limit was not always enough; inconclusive = no clear call, values can overlap the other calls;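 also: yeast W303a lacking pdr1 and pdr3 grown in galactose medium; growth measured after three days at 30 °C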
Mtb bLac sens: beta-lactam sensitization of Mtb H37Rv, H37Rv | M. tuberculosis H37Rv growth with meropenem, percent inhibition | inhibition, % at 25 µM | 330,000 tested, 0.27% active | AID 434955, 2010;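 also: growth measured after seven days incubation then overnight dye step; 0% = bacteria only wells and 100% = bacteria with antibiotic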
GFP chromo cs: counter-screen: blocks GFP chromophore formation, dose response, counter-screen, biochemical, fluorescence, homogeneous | EC50, µM | shares compounds with RecA splice inh | 2,100 tested, 83% active | cell-free GFP chromophore formation
CCHF vOTU inh-2: CCHFV vOTU protease inhibitors, confirmation, biochemical, Pep-AMC substrate, fluorescence; shares compounds with CCHF vOTU inh-1; Recombinant CCHFV vOTU; inhibition, % at 11.5 µM; 1,900 tested, 17% active; AID 686976, 2013; in the data active = inhibition above about 30%
Active calls of the source: *; u = inconclusive; x = no result given. Unless noted, no rule for the calls is given here.

SMILES	Mtb hypoxia inh	CCHF vOTU inh-1	RecA splice inh	PfHsp40 rescue	Mtb bLac sens	GFP chromo cs	CCHF vOTU inh-2
O=C1C(Nc2cccc(O)c2)=C(N2CCCCC2)C(=O)c2ccccc21	-2	89*	79*	1	4	3*	92*
Cc1ccccc1NC1=C/C(=N\S(=O)(=O)c2ccc(C(=O)O)cc2)c2ccccc2C1=O	0	107*	96*	-1	75	11*	101*
COc1ccccc1CN1C(CC(=O)O)c2cc(F)ccc2S1(=O)=O (stereo unspecified)	2	x	x	x	x	x	x
CCOC(=O)c1c(CSC(=N)N)n(-c2ccc(C)cc2)c2cc(Br)c(OC(C)=O)cc12	x	46*	70*	1	39	7.9*	-2
CC(=O)OCCCNc1cc(SCc2ccco2)c2nonc2c1[N+](=O)[O-]	10	55*	78*	0	98	14*	-18
COc1ccc(C=NNc2ncccc2[N+](=O)[O-])c(OC)c1	-4	x	x	x	x	x	x
CC(C)C(C(=O)NCc1ccco1)N(C(=O)CNS(=O)(=O)c1ccccc1)c1ccccc1 (stereo unspecified)	5	34*	0	2	-8	x	-13
COc1ccc2noc3c2c1C(=O)c1ccccc1-3	x	64*	60*	0	64	10*	104*
O=C1C(=O)c2ccccc2-c2ccccc21	x	114*	53*	-3	100	6.9*	96*
CC(C)(C)c1ccc(-c2nn(CCC#N)cc2C=NO)cc1	-7	x	x	x	x	x	x
COc1ccc(NCC(=O)NN=C/C=C/c2ccccc2[N+](=O)[O-])cc1	-3	x	x	x	x	x	x
CN1CCN(c2ccc([N+](=O)[O-])c3no[n+]([O-])c23)CC1	11	35*	86*	5	99	>38	21
O=[N+]([O-])c1cc(CN2CCCC2)c2cccnc2c1O	x	x	x	11	-1	x	x
CCO/C=C1/C(=O)N(Cc2ccccc2)C(=O)c2ccccc21	1	95*	36*	1	2	>12	108*
CC1CC(O)c2cc(Cl)ccc2N1 (stereo unspecified)	8	x	x	x	x	x	x
O=C(NN=Cc1ccccc1O)C1SCCCS1	17	x	x	x	x	x	x
C[n+]1c2ccccc2nc2ccc(NCCO)cc21	x	91*	64*	-1	99	12*	81*
CSc1nc(-c2ccco2)nn1S(C)(=O)=O	x	36*	-1	0	4	x	28
CCC1CCCCN1S(=O)(=O)c1ccc2c(c1)CCN2C(=O)C1CCC1 (stereo unspecified)	14	6	8	2	0	x	x
CC1CN(C(C)CO)C(=O)c2cc(NC(=O)Cc3cn(C)c4ccccc34)ccc2OC1CN(C)C(=O)Nc1ccc2c(c1)OCO2 (stereo unspecified)	-9	x	x	x	x	x	x
COC(=O)c1cccc(-c2ccc(C(c3c(C)[nH][nH]c3=O)c3c(C)[nH][nH]c3=O)o2)c1	-5	57*	100*	0	-1	0.54*	3
CNc1ccc2nc3ccccc3[n+](C)c2c1	x	102*	45*	-1	99	17*	79*
C(=NN1CCN(Cc2ccccc2)CC1)c1cccs1	7	x	x	x	x	x	x
CCN(CC)c1c([N+](=O)[O-])c(=O)n(C)c2ccccc12	5	6	-2	-2	10	x	x
CCOc1ccc(C(=O)Nc2ccc(NC(=O)c3ccccc3)cc2)cc1Br	21	-12	-1	-1	6	x	x
SMILES	Mtb hypoxia inh	CCHF vOTU inh-1	RecA splice inh	PfHsp40 rescue	Mtb bLac sens	GFP chromo cs	CCHF vOTU inh-2
NC1=C(Br)C(=O)c2ccccc2C1=O	16	91*	90*	8	90	5.4*	99*
O=C1C(Cl)=C(NCc2cccnc2)C(=O)c2ccccc21	0	70*	76*	-1	84	9.4*	62*
C=CCNC1=C(Cl)C(=O)c2ccccc2C1=O	-5	68*	34*	0	u	19*	59*
CC1=NN(c2ccccc2)C(=O)/C1=C/c1ccc(Cl)cc1	5	89*	85*	-2	6	3.2*	-27
CCN1C(=NCCc2ccc([N+](=O)[O-])cc2)NC(c2ccccc2)C(C(=O)OC)C1C (stereo unspecified)	20	x	x	x	x	x	x
O=C(CCN1CCN(c2ccccc2)CC1)NN=Cc1ccccc1OC(F)F	4	x	x	x	x	x	x
Cc1cc(C=C(C#N)C(=O)Nc2ccccc2)c(C)n1-c1cccnc1	5	x	x	x	x	x	x
CC(C)NC(=O)CC(c1ccccc1)c1cc(Br)ccc1O (stereo unspecified)	-1	x	7	1	-3	x	x
CCC(=Nc1ccc(N)cc1)C1=C(O)C(C(=O)OC)C(C)(C)CC1=O (stereo unspecified)	1	105*	-7	0	9	x	5
CC(Cc1ccccc1)=NNC(=O)c1cc(C(C)(C)C)[nH]n1	15	x	x	x	x	x	x
N#C/C(=N\Nc1cccc(Cl)c1)C(=O)c1ccccc1	x	35*	-1	-1	-2	x	-3
CC1CC1C(=O)N1CCN(S(=O)(=O)c2cc(C(F)(F)F)cc(C(F)(F)F)c2)CC1 (stereo unspecified)	6	30*	x	-1	-2	x	-11
C/C=C/COC(=O)c1[nH]c2c(c1C)C(=O)CC(c1ccco1)C2 (stereo unspecified)	x	30*	1	2	-3	x	-17
C=CCOC(=O)c1[nH]c2c(c1C)C(=O)CC(c1ccco1)C2 (stereo unspecified)	x	x	4	x	-9	x	x
CC1CCCN(C(=O)CCc2ccccc2)C1 (stereo unspecified)	x	0	-2	-1	1	x	x
CC(C)CC(CO)N(Cc1ccccc1)S(=O)(=O)N(Cc1ccccc1)C(CO)CC(C)C (stereo unspecified)	13	x	x	x	x	x	x
CC(Oc1ccc(Cl)cc1Cl)C(=O)NC1=NN(c2ccccc2)C(=O)C1 (stereo unspecified)	x	5	15	1	-5	x	x
COc1cc(NC(C)CCCN)c2ncccc2c1 (stereo unspecified)	x	104*	90*	0	98	13*	81*
O=C(NN=Cc1oc(O)c2ccccc12)c1ccccc1	5	x	x	x	x	x	x
CCOC(=O)C1CCN(C(=O)c2c(C)oc3c2C(=O)c2ccccc2C3=O)CC1	5	61*	69*	2	7	4.7*	46*
CNC1=C(N(C(C)=O)c2ccc(Br)cc2)C(=O)c2ccccc2C1=O	x	93*	73*	77*	-5	13*	73*
CC(=O)Nc1ccc(-c2csc(NNC(=O)c3ccccc3)n2)cc1	15	3	1	-2	5	x	x
O=C(O)c1ccc(S(=O)(=O)/N=C2\C=C(Nc3ccccc3F)C(=O)c3ccccc32)cc1	8	122*	94*	1	96	0.17*	103*
